Laboratory results from PubChem BioAssay.

Each compound was assayed on Chordin-like protein 2 (CHRDL2) (assay: CHRDL2 small-molecule binders, primary screen, biochemical, small-molecule microarray, 635 nm fluorescence (AID 1126;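 note: printed compound slides probed with Chrdl2 protein at 4 µg/mL for 1 h at 4 C; score merges 667 nm emission intensity with signal to noise over three replicate slides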)). Settings: small-molecule microarray binding, fluorescence 635 nm; higher = more signal.
`CCCCC=C[C@@H](NC(=O)c1ccc(C(F)(F)F)cc1)c1ccccc1` gave a composite z-score of -0.94. Work on `CC(c1ccccc1)C(O)C1C=CC2C(=O)N(c3ccccc3)C(=O)C2N1Nc1ccc(C#N)cc1` (stereo not given) yielded a composite z-score of -0.34. `CC(C)(C)N1CC=CC23O[C@@H]4/C=C\CCCOC(=O)C4[C@H]2C(=O)N(CCCCCCO)[C@@H]3C1=O` (stereo not given in full) was tested, and the composite z-score was -1.25. In the case of `COc1ccc(C(O)C2C=CC3C(=O)N(C)C(=O)C3N2Nc2ccc([N+](=O)[O-])cc2[N+](=O)[O-])cc1OCc1ccccc1` (stereo not given), the composite z-score is reported as -0.599. For `C=CC[C@]1(C(=O)N(C)C)COC(c2ccc(OCCCO)cc2)=N1`, the composite z-score was -0.492. `C[C@@H](OCc1ccccc1)C1NC(=O)[C@@]23C(=O)N[C@@H](Cc4ccccc4)C2[C@H](C)[C@@]2(C)O[C@H]2C3/C=C/C/C=C\CNC(=O)[C@H](Cc2ccccc2)NC1=O` (stereo not given in full) showed a composite z-score of 0.665. `COc1ccc([Si](C)(C)[C@H]2[C@H](CCO)O[C@@]3(C(=O)N(Cc4ccc(N5CCOC5=O)cc4)c4ccccc43)[C@@H]2C)cc1` gave a composite z-score of -0.07. In the case of `C=CCC(OC(C)=O)[C@@H]1[C@@H](N(Cc2ccc(-c3ccccc3)cc2)C(=O)c2ccc(C)cc2)c2cc(OCCCO)ccc2N1C(=O)c1ccc2ccccc2c1` (stereo not given in full), the composite z-score is reported as 0.0542. Compound `CC(C)C(=C=CC[C@@H](O)c1cccc(OCCO)c1)CCO` has a composite z-score of 0.55. Work on `COCCOC(=O)N1C(=O)[C@@]2(c3cc(C#CC4(O)CCCCCC4)ccc31)[C@H](c1ccc(OCCO)cc1)N1[C@H](c3ccccc3)[C@H](c3ccccc3)OC(=O)[C@H]1[C@@H]2C(=O)N1CCCCCCC1` yielded a composite z-score of 0.744. `Cc1ccc(F)cc1S(=O)(=O)N[C@@H]1CCN(Cc2ccc3[nH]ccc3c2)C1` was tested, and the composite z-score was 0.651. Compound `C=C(COC)/C(=C/C[C@@H](OC(C)=O)c1ccccc1OCCO)c1cc(C(=O)OC)ccc1OC` has a composite z-score of -0.183. Work on `C=CCN1C(=O)[C@]2(O[C@H](CCO)[C@@H]([Si](C)(C)c3ccc(OC)cc3)[C@@H]2C)c2ccccc21` yielded a composite z-score of -0.884. Compound `COc1ccc(CCNC(=O)[C@@H]2c3ccccc3C(=O)N(CC34CC5CC(CC(C5)C3)C4)[C@H]2c2ccc(CO)cc2)cc1` has a composite z-score of 0.23. In the case of `C=CCC(OC(C)=O)[C@@H]1[C@@H](N(Cc2cccc3ccccc23)C(=O)c2ccc(C)cc2)c2cc(OCCCO)ccc2N1C(=O)c1ccc2ccccc2n1` (stereo not given in full), the composite z-score is reported as 0.618. Compound `COCCCNC(=O)[C@@H]1c2ccccc2C(=O)N(Cc2cc(C(F)(F)F)cc(C(F)(F)F)c2)[C@H]1c1ccc(CO)cc1` has a composite z-score of -0.716. In the case of `CCOC(=O)C[C@H]1[C@H](OC(=O)c2ccc(C(=O)c3ccccc3)cc2)[C@@H](NC(=O)c2ccc3ccccc3c2)c2cc(OCCCO)ccc2N1C(=O)c1ccc2ccccc2n1`, the composite z-score is reported as 0.345. In the case of `C=CCN1C(=O)[C@]2(O[C@H](CCn3cc([C@H](O)c4ccccc4)nn3)[C@@H]([Si](C)(C)c3ccc(OC)cc3)[C@@H]2C)c2cc(N3C(=O)c4cccc5cccc3c45)ccc21`, the composite z-score is reported as -0.693. Work on `CN(C)CCCC[C@@H]1NC(=O)[C@H]2C[C@@H](C(=O)O)[C@@H](c3cccc(OCCO)c3)N2C1=O` yielded a composite z-score of 0.941. `C=CCC(OC(C)=O)[C@@H]1[C@@H](N(Cc2ccc(-c3cccc(C(F)(F)F)c3)o2)C(=O)c2cccc3ccccc23)c2cc(OCCCO)ccc2N1C(=O)c1ccc2ccccc2c1` (stereo not given in full) gave a composite z-score of 0.31. With `C=C(COC)/C(=C/C[C@H](OC(=O)c1ccncc1)c1ccc(OCCO)cc1)c1cc(C(=O)OC)ccc1OC` the composite z-score was 0.249. `COCCOC(=O)N1C(=O)[C@@]2(c3cc(C#CCC(C(=O)OC)C(=O)OC)ccc31)[C@H](C(=O)N1CCc3cc(OC)c(OC)cc3C1)[C@H]1C(=O)O[C@H](c3ccccc3)[C@H](c3ccccc3)N1[C@@H]2c1ccc(O)cc1` showed a composite z-score of 1.05. In the case of `Cc1ccc(S[C@]2(C(=O)NC3CC3)CC(=O)N(Cc3cc(C(F)(F)F)cc(C(F)(F)F)c3)[C@@H]2c2ccc(CO)cc2I)cc1`, the composite z-score is reported as 0.452. `COc1ccc([Si](C)(C)[C@H]2[C@H](CCn3cc([C@H](O)c4ccccc4)nn3)O[C@@]3(C(=O)N(C)c4c(Br)cc(C)cc43)[C@@H]2C)cc1` gave a composite z-score of 0.182. For `CCCCC(O)C1C=CC2C(=O)NC(=O)C2N1Nc1ccc(Cl)cc1Cl` (stereo not given), the composite z-score was -0.452. In the case of `C=CCC(OC(C)=O)[C@@H]1[C@@H](N(Cc2ccc(-c3ccccc3)cc2)C(=O)c2ccc(-c3ccccc3)cc2)c2cc(OCCCO)ccc2N1C(=O)c1ccc2ccccc2n1` (stereo not given in full), the composite z-score is reported as 0.169. In the case of `COc1ccc([Si](C)(C)[C@H]2[C@H](CCO)O[C@@]3(C(=O)N(Cc4ccccc4)c4ccc(N(C=O)c5ccccc5)cc43)[C@@H]2C)cc1`, the composite z-score is reported as -0.0384. Work on `CN(C)CCCC[C@@H]1NC(=O)[C@H]2C[C@@H](C(=O)NCc3ccc(F)cc3)[C@@H](c3ccc(O)cc3)N2C1=O` yielded a composite z-score of 1.13. In the case of `COC(=O)[C@@]1(Cc2ccc(F)cc2)[C@H]2c3cc(C(=O)N(C)C)n(CCO)c3C[C@H]2CN1C(=O)c1ccccc1`, the composite z-score is reported as -0.437. `C=C(/C(=C/C[C@@H](OC(C)=O)c1ccccc1OCCO)c1cc(C(=O)OC)ccc1OC)C(C)C` showed a composite z-score of -0.134. Work on `CCCCN1CC=CC23O[C@@H]4/C=C\CCC(C)OC(=O)C4[C@H]2C(=O)N(C(C)CO)[C@@H]3C1=O` (stereo not given in full) yielded a composite z-score of -0.0668. Compound `NCCCC[C@@H]1NC(=O)[C@H]2C[C@@H](C(=O)NCc3ccc(F)cc3)[C@@H](c3cccc(OCCO)c3)N2C1=O` has a composite z-score of 1.47. `COc1cccc(C[C@H]2C[C@@H](CO[Si](C(C)C)(C(C)C)C(C)C)N3C(=O)[C@@]4(C(C)=O)O[C@@]23[C@@H]2C(=O)N(C)C(=O)[C@@H]24)c1` was tested, and the composite z-score was 0.908. Compound `CC#CCO[Si](C#CCCCCCC)(C(C)C)C(C)C` has a composite z-score of -2.33. Compound `O=C1NC(=O)C2C1C=CC(C(O)c1ccc(F)cc1)N2Nc1ccccn1` (stereo not given) has a composite z-score of 0.317.
